Source: article PMC7862700, “An all-to-all approach to the identification of sequence-specific readers for epigenetic DNA modifications on cytosine”

Experiments:
Experiment in all cases: DAPPL (digital affinity profiling via proximity ligation, sequencing); 10 mM Tris-HCl pH 7.5, 50 mM NaCl, 1 mM DTT, 4% glycerol, room temperature, 30 min; GST-TFs on glutathione beads, 16-mer random dsDNA library, 0.1% formaldehyde crosslink after washing; high values mean tight binding
FLI1 = target: T1, FLI1 (Homo sapiens, UniProt Q01543 1-452); details: protein: recombinant; tags: N-terminal GST; dsDNA, one strand shown
T1 sequence: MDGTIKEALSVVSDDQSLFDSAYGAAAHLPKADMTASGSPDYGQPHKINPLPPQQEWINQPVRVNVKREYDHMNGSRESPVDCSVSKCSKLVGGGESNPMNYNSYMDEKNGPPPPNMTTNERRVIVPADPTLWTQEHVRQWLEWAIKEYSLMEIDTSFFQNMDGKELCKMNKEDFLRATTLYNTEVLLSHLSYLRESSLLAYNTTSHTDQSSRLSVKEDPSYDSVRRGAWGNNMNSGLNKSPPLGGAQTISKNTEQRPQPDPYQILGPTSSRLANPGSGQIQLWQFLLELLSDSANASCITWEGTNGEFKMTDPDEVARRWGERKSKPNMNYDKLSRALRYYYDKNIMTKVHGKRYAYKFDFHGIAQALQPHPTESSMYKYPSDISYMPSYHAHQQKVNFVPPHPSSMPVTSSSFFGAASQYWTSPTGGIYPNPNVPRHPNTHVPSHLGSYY
Method in brief: (§1)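 Pools of DNA-barcoded human transcription factors, expressed in yeast as GST fusions on glutathione beads and combined with a tag-only sample, were incubated with 200 nmole of a 16-mer random double-stranded DNA library. Incubation took 30 min at room temperature in Tris/NaCl/DTT/glycerol buffer and was followed by washing, 0.1% formaldehyde crosslinking, proximity ligation (BsaI/T4 ligase, 1 h, 37 °C), PCR amplification and sequencing on an Illumina NextSeq500. Binding signal is the ratio of a hexamer's read frequency for a factor to its frequency for the tag-only sample.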

ELK1 = target: T2, ELK1 (Homo sapiens, UniProt P19419 1-428); details: protein: recombinant; tags: N-terminal GST; dsDNA, one strand shown
T2 sequence: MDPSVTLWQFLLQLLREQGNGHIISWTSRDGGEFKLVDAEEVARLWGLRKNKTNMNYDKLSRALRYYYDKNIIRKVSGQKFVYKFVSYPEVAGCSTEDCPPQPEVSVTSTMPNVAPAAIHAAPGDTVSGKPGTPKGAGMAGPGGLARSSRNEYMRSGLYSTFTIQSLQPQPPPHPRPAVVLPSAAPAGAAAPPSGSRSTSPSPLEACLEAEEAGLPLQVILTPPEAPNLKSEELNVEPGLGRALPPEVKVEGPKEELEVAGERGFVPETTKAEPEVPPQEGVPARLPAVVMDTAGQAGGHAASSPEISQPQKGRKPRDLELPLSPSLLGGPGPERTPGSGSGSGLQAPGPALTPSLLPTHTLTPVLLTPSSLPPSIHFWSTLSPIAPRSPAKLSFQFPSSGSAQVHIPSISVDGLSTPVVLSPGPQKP
Method in brief: as §1

GABPA = target: T3, GABPA (Homo sapiens, UniProt Q06546 1-454); details: protein: recombinant; tags: N-terminal GST; dsDNA, one strand shown
T3 sequence: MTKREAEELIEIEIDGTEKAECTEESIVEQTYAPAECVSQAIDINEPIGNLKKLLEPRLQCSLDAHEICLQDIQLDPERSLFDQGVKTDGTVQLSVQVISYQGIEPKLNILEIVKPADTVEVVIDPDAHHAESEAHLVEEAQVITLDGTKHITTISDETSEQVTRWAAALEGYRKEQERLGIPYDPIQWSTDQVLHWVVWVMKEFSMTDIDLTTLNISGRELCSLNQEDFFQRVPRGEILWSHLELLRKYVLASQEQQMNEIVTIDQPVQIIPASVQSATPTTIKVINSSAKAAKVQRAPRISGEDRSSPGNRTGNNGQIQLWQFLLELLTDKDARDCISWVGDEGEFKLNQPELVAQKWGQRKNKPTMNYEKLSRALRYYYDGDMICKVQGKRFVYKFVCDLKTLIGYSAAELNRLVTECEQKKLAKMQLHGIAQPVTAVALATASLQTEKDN
Method in brief: as §1

ERG = target: T4, ERG (Homo sapiens, UniProt P11308 1-479); details: protein: recombinant; tags: N-terminal GST; dsDNA, one strand shown
T4 sequence: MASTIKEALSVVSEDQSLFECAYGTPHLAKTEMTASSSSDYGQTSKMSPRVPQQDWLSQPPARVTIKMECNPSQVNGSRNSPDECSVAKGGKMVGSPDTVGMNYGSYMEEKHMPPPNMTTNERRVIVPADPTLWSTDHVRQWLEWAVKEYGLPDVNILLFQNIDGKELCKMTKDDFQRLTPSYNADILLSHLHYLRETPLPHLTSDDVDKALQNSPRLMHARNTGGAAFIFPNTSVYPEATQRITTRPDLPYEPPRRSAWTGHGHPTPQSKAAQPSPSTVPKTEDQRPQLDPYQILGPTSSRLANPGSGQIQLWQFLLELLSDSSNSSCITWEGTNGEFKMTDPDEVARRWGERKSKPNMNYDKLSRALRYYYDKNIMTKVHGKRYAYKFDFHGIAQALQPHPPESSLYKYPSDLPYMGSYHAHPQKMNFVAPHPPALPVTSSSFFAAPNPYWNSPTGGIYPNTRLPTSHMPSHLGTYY
Method in brief: as §1

ELF1 = ELF1 (Homo sapiens, UniProt P32519 1-619); details: protein: recombinant; tags: N-terminal GST; dsDNA, one strand shown
ELF1, sequence (P32519 whole entry): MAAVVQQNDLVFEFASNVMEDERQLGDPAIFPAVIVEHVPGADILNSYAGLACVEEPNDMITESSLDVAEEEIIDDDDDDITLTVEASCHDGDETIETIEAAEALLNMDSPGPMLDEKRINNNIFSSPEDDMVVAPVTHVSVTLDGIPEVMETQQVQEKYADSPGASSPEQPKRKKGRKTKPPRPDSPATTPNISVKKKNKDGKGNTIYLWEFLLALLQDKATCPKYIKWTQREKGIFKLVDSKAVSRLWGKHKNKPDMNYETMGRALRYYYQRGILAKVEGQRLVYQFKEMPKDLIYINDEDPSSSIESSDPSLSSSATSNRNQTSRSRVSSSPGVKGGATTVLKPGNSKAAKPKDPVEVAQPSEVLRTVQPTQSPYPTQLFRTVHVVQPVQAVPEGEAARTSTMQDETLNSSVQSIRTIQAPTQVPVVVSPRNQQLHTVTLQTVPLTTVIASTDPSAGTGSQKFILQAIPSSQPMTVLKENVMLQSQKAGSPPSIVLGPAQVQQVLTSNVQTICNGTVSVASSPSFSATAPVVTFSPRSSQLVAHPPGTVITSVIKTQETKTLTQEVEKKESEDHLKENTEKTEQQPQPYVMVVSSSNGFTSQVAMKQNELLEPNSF
Method in brief: as §1

EHF = target: T5, EHF (Homo sapiens, UniProt Q9NZC4 1-300); details: protein: recombinant; tags: N-terminal GST; dsDNA, one strand shown
T5 sequence: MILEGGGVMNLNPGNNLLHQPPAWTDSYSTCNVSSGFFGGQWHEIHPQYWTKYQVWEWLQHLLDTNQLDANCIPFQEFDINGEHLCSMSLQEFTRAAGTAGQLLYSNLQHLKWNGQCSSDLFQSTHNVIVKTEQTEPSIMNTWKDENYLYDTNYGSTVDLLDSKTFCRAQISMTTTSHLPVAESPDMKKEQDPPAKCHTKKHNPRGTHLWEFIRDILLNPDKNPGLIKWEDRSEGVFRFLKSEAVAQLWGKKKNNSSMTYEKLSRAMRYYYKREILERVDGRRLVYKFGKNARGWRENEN
Method in brief: as §1

SPI1 = SPI1 (Homo sapiens, UniProt P17947 1-270); details: protein: recombinant; tags: N-terminal GST; dsDNA, one strand shown
Method in brief: as §1

SPIB = SPIB (Homo sapiens, UniProt Q01892 1-262); details: protein: recombinant; tags: N-terminal GST; dsDNA, one strand shown
SPIB, sequence (Q01892 whole entry): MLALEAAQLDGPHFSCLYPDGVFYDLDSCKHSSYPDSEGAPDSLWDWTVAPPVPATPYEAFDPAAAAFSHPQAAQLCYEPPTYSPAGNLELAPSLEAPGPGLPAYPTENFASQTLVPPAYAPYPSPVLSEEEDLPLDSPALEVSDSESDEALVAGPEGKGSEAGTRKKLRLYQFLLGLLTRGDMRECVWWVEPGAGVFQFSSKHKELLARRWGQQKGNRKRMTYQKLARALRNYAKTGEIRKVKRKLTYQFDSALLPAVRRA
Method in brief: as §1

FEV = target: T6, FEV (Homo sapiens, UniProt Q99581 1-238); details: protein: recombinant; tags: N-terminal GST; dsDNA, one strand shown
T6 sequence: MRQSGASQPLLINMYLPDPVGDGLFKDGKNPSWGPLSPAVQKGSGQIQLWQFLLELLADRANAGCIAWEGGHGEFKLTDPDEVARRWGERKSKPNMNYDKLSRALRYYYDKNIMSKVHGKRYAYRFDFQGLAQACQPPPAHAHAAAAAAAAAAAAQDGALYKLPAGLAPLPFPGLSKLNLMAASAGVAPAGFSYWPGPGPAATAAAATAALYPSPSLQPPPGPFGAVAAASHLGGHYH
Method in brief: as §1

ETV5 = ETV5 (Homo sapiens, UniProt P41161 1-510); details: protein: recombinant; tags: N-terminal GST; dsDNA, one strand shown
ETV5, sequence (P41161 whole entry): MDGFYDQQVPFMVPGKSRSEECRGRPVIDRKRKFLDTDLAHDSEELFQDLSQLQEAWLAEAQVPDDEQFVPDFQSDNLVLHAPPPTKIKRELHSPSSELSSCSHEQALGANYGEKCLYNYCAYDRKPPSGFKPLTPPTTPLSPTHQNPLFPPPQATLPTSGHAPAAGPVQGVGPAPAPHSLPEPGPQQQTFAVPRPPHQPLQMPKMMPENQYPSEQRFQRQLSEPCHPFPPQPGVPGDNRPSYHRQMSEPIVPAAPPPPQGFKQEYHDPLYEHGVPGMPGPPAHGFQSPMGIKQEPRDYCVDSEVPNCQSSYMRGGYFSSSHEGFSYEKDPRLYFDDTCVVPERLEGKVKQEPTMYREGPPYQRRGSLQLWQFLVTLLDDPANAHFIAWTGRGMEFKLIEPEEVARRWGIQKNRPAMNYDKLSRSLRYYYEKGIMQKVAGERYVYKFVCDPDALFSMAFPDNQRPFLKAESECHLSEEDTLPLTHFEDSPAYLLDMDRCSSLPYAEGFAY
Method in brief: as §1

HSF1 = HSF1 (Homo sapiens, UniProt Q00613 1-529); details: protein: recombinant; tags: N-terminal GST; chain copies: 3; dsDNA, one strand shown
HSF1, sequence (Q00613 whole entry): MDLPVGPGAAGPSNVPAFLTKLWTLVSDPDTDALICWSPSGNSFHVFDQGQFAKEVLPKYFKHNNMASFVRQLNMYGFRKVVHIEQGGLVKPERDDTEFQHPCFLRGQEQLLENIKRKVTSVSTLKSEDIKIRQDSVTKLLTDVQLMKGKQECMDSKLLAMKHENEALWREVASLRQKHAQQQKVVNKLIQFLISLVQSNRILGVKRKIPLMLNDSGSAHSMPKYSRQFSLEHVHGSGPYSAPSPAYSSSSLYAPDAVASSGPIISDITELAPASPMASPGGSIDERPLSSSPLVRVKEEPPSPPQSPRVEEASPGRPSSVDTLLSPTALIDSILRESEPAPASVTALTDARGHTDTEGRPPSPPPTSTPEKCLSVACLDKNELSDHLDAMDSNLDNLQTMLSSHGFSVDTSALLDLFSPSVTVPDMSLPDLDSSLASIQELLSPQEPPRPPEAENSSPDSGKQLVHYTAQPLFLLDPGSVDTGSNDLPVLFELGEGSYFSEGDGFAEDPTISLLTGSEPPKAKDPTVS
Method in brief: as §1

SPIC = target: T7, SPIC (Homo sapiens, UniProt Q8N5J4 1-248); details: protein: recombinant; tags: N-terminal GST; dsDNA, one strand shown
T7 sequence: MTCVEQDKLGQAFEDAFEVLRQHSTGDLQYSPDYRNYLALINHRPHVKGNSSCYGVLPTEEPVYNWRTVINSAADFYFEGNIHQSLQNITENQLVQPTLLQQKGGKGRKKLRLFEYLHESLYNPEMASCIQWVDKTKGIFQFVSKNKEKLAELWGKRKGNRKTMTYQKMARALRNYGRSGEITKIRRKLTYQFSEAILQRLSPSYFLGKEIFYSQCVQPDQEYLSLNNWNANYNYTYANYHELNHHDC
Method in brief: as §1

ELF4 = ELF4 (Homo sapiens, UniProt Q99607 1-663); details: protein: recombinant; tags: N-terminal GST; dsDNA, one strand shown
ELF4, sequence (Q99607 whole entry): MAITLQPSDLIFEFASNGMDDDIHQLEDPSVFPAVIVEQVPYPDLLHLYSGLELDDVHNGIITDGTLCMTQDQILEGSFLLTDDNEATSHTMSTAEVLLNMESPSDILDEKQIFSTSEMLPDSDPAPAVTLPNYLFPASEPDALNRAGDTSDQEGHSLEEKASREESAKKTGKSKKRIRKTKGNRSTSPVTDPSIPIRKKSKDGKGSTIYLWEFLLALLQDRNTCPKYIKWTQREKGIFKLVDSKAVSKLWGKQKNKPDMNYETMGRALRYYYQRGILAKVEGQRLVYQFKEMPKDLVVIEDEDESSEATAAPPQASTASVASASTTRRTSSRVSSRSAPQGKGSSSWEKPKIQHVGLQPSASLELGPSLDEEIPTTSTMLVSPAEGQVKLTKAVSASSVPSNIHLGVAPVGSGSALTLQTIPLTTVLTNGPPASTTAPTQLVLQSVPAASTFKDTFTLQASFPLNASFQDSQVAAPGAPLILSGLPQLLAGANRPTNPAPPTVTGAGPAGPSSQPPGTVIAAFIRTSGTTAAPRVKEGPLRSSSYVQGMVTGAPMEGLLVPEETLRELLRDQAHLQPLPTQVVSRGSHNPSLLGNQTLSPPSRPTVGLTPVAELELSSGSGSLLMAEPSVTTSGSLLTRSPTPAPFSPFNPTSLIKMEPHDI
Method in brief: as §1

ELK4 = target: T8, ELK4 (Homo sapiens, UniProt P28324-2 1-405); details: protein: recombinant; tags: N-terminal GST; dsDNA, one strand shown
T8 sequence: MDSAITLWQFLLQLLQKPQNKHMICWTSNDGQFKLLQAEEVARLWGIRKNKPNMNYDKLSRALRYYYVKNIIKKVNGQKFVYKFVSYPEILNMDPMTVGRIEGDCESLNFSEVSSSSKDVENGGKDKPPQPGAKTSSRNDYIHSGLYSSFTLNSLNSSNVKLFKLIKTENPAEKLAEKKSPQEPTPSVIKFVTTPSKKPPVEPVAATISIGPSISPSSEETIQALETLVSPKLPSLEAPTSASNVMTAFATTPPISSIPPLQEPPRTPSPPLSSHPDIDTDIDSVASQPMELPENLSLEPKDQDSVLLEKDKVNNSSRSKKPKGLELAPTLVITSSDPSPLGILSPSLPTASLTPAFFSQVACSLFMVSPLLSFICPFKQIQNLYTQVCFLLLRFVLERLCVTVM
Method in brief: as §1

ETV2 = target: T9, ETV2 (Homo sapiens, UniProt O00321 1-342); details: protein: recombinant; tags: N-terminal GST; dsDNA, one strand shown
T9 sequence: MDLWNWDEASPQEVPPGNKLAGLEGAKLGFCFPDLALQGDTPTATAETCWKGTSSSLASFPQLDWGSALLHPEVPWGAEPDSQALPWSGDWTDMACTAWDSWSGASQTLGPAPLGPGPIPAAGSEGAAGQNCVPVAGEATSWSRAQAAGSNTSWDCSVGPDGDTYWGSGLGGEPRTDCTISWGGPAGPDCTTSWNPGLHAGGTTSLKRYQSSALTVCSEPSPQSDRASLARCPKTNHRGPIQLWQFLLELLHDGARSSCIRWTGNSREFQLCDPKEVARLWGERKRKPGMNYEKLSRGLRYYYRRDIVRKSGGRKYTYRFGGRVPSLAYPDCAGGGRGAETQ
Method in brief: as §1

ELF3 = target: T10, ELF3 (Homo sapiens, UniProt P78545 1-371); details: protein: recombinant; tags: N-terminal GST; dsDNA, one strand shown
T10 sequence: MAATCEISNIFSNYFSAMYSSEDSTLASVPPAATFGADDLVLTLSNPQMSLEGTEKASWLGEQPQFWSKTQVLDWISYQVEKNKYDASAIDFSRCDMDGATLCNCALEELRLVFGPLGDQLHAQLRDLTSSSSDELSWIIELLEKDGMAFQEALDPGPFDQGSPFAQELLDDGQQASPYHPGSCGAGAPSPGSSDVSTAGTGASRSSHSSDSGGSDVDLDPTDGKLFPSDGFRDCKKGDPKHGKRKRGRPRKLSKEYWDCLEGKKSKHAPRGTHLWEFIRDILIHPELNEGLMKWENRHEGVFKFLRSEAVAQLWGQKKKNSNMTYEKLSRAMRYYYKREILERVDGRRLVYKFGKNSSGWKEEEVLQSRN
Method in brief: as §1

CRX = CRX (Homo sapiens, UniProt O43186 1-299); details: protein: recombinant; tags: N-terminal GST; dsDNA, one strand shown
CRX, sequence (O43186 whole entry): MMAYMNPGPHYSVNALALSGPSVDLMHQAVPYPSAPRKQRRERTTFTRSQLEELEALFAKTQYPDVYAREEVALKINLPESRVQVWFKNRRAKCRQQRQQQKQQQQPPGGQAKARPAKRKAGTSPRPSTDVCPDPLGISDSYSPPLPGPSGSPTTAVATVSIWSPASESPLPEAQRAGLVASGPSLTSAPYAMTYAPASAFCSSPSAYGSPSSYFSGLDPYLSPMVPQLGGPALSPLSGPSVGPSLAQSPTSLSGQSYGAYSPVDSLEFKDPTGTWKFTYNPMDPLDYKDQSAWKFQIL
Method in brief: as §1

ETV1 = ETV1 (Homo sapiens, UniProt P50549 1-477); details: protein: recombinant; tags: N-terminal GST; dsDNA, one strand shown
ETV1, sequence (P50549 whole entry): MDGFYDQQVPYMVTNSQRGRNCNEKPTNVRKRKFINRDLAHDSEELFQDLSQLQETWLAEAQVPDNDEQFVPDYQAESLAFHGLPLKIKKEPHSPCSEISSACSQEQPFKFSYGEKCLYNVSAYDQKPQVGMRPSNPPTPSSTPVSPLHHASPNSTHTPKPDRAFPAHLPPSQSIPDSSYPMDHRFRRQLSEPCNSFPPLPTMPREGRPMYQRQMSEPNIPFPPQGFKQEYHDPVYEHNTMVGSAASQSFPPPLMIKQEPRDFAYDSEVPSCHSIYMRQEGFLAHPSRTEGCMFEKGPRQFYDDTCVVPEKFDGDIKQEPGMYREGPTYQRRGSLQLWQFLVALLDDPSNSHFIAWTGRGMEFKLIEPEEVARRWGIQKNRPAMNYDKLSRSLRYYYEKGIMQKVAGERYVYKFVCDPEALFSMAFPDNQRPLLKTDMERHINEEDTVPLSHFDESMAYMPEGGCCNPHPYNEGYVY
Method in brief: as §1

**Q.** Which results are given for AATCAT?
**A.** binding signal (FLI1): 1.13 fold enrichment (6-mer frequency, TF over GST control); binding signal (ELK1): 1.12 fold enrichment (6-mer frequency, TF over GST control); binding signal (GABPA): 1.19 fold enrichment (6-mer frequency, TF over GST control); binding signal (ERG): 1.12 fold enrichment (6-mer frequency, TF over GST control); binding signal (ELF1): 1.16 fold enrichment (6-mer frequency, TF over GST control); binding signal (EHF): 1.17 fold enrichment (6-mer frequency, TF over GST control); binding signal (SPI1): 1.07 fold enrichment (6-mer frequency, TF over GST control); binding signal (SPIB): 1.21 fold enrichment (6-mer frequency, TF over GST control); binding signal (FEV): 1.1 fold enrichment (6-mer frequency, TF over GST control); binding signal (ETV5): 1.15 fold enrichment (6-mer frequency, TF over GST control); binding signal (HSF1): 1.27 fold enrichment (6-mer frequency, TF over GST control); binding signal (SPIC): 1.14 fold enrichment (6-mer frequency, TF over GST control); binding signal (ELF4): 1.06 fold enrichment (6-mer frequency, TF over GST control); binding signal (ELK4): 1.12 fold enrichment (6-mer frequency, TF over GST control); binding signal (ETV2): 1.21 fold enrichment (6-mer frequency, TF over GST control); binding signal (ELF3): 1.17 fold enrichment (6-mer frequency, TF over GST control); binding signal (CRX): 1.39 fold enrichment (6-mer frequency, TF over GST control); binding signal (ETV1): 1.15 fold enrichment (6-mer frequency, TF over GST control)
